From PubChem BioAssay (NCATS) come the findings set out here.

Inconclusive results are not listed. Calls of active or inactive are those of the source. The call rests on the fitted dose curve; in most records, active means well fitted cell-killing curve with a large enough effect; inconclusive means small, poorly fitted or top-dose-only effect; inactive means no such curve, though single readings can be large or run the other way.

This experiment can be described thus: qHTS of pediatric cancer cell lines to identify multiple opportunities for drug repurposing: Primary screen for Saos-2 cells (AID 1347097). Further: nearly all actives have a fitted effect of over 40% in size. The following applies: Saos-2 viability, CellTiter-Glo ATP luminescence, 48 h; series mostly up to 46 µM. The source says:
Drug repurposing or repositioning has been offered as a strategy for drug development in oncology programs. This approach has special potential for childhood cancers and other rare or orphan diseases, where the expected return on new drug development has been a disincentive to pharmaceuticals. […] In this project we exploit the poly-pharmacology of drugs to discover new indications via phenotypic screening of a panel of 19 well-characterized cell lines derived from solid tumors seen in children and adolescents. The goal is to identify approved drugs with previously unrecognized anticancer properties that has the potential to reveal new mechanisms and biological processes involved in carcinogenesis or drug resistance. We employed a titration-based paradigm (quantitative high-throughput screening or qHTS), where all compounds were tested at multiple concentrations for their effect on cell viability. Concentration-response curves (CRCs) were derived directly from the primary screen, and both potency and efficacy values were used to identify compounds with robust bioactivity profiles. We screened the NIH Chemical Genomics Center (NCGC) Pharmaceutical Collection (NPC) and Mechanism Interrogation Plate (MIPE) small molecule collections of approved and investigational compounds against these cell lines; and measured metabolically active cells after 48 hours of compound treatment as a proxy for cell viability. […] Assay Submitter: Nathalia J. Martinez, National Center for Advancing Translational Sciences, National Institutes of Health, Rockville, MD, USA; email: natalia.martinez@nih.gov Shen, M et al. Quantitative high-throughput phenotypic screening of pediatric cancer cell lines identifies multiple opportunities for drug repurposing. Oncotarget 2017 Dec 19;9(4):4758-4772. PMID 29435139.
The cells were obtained from University of North Carolina (UNC), Pediatric Preclinical Testing Program (PPT), and Coriell Institute (CI). qHTS cell viability assay: Cells were assayed in growth media at a density of 500-1,000 cells/well. Five microliters of cells were dispensed into 1,536-well, white, solid-bottom, TC-treated plates (Greiner Bio One) using a multidrop dispenser and incubated at 37 degrees C, 5% CO2, under a humidified atmosphere for 5 hours. Twenty-three nanoliters of compounds and controls (neutral control DMSO or positive control bortezomib at final concentration of 2.3 µM) were subsequently transferred by Kalypsys pintool. For primary screens, the MIPE collection was tested at 11-point dilutions (final concentrations range from 0.78 nM to 46 µM) and the NPC collection at 8-point dilutions (final concentrations range from 0.59 nM to 46 µM). Compounds tested in follow-up screens were assayed at 11-point dilutions. Cells were incubated for 48 hours, followed by addition of 3 µL of CellTiter-Glo (Promega). After a 15 min incubation at room temperature, samples were analyzed for luminescence intensity using a ViewLux High-throughput CCD imager equipped with clear filters.
For orientation: qHTS replaces the single test concentration by a dilution series.
As for `Cc1ccccc1N=Nc1ccc(N=Nc2c(O)ccc3ccccc23)c(C)c1`, the result was inactive.
`CC1(C)S[C@@H]2[C@H](N=CN3CCCCCC3)C(=O)N2[C@H]1C(=O)O`: the compound was called inactive.
For the compound `CCOc1ccc(C(=O)OCCN(CC)CC)cc1`, the result was inactive.
In the case of `COC(=O)c1ccccc1C(=O)c1ccc(OCCN2CCCCC2)cc1` it was “inactive”; in that of `O=c1[nH]c(=O)n([C@H]2C[C@H](O)[C@@H](CO)O2)cc1I`, “inactive”; in that of `O=C1c2ccccc2C(=O)C1c1ccc(Br)cc1`, “inactive”.
`O=C(O)c1ccccc1OP(=O)(O)O`: the result was inactive.
As for `O=C(O)Cc1ccc(CCNS(=O)(=O)c2ccc(Cl)cc2)cc1`, the call was inactive.
In the case of `CCCCC1(COC(=O)CCC(=O)O)C(=O)N(c2ccccc2)N(c2ccccc2)C1=O` it was “inactive”; in that of `CCOC(=O)OC(C)OC(=O)[C@@H]1N2C(=O)[C@@H](NC(=O)[C@H](N)c3ccccc3)[C@H]2SC1(C)C` (stereo not given in full), “inactive”.
As to `CCCCCOC(=O)Nc1nc(=O)n([C@@H]2O[C@H](C)[C@@H](O)[C@H]2O)cc1F`, the compound was called inactive.
Then `Cc1c(C)c2c(c(C)c1OC(=O)c1cccnc1)CC[C@@](C)(CCC[C@H](C)CCC[C@H](C)CCCC(C)C)O2`, with “inactive”; and `CC(=O)OCC(COC(C)=O)OC(C)=O`, with “inactive”; and `CCc1cccc(CC)c1NC(=O)CN(CC(=O)O)CC(=O)O`, with “inactive”.
Take `CCCCCC(N)=O`: the compound was classed as inactive.
On to `COC(=O)c1ccc(O)cc1`, for which the outcome was inactive.
In the case of `CCCCCC(C)N` (stereo not given), the call was inactive.
In the case of `O=C(O)c1ccc(OCCCOc2ccc(C(=O)O)cc2)cc1` it was “inactive”; in that of `CC(C)=CCC/C(C)=C/CO`, “inactive”; in that of `Cc1cccc(C(=O)O)c1O`, “inactive”.
In the case of `O=S1(=O)OC(c2ccc(O)cc2)(c2ccc(O)cc2)c2ccccc21`, the outcome was inactive.
In the case of `CC[N+](CC)(CC(=O)Nc1c(C)cccc1C)Cc1ccccc1` it was “inactive”; in that of `OCC(O)CS` (stereo not given), “inactive”.
As for `CC[N+](C)(CC)CCOC(=O)C1c2ccccc2Oc2ccccc21`, the outcome was inactive.
On to `CCN(CC)CC1CCCCN1CC(=O)N1c2ccccc2C(=O)Nc2cccnc21` (stereo not given), for which the compound was called inactive.
`CC(=O)N[C@H]1[C@H]([C@H](O)[C@H](O)CO)OC(C(=O)O)=C[C@@H]1N=C(N)N`: the compound was classed as inactive.
Then `CC1(C)S[C@@H]2[C@H](NC(=O)C(C(=O)O)c3ccccc3)C(=O)N2[C@H]1C(=O)O` (stereo not given in full), with “inactive”.
In the case of `CC(=O)Oc1cccc(C)c1`, the call was inactive.
`CC(CSC(=O)c1ccccc1)C(=O)N1C[C@@H](Sc2ccccc2)C[C@H]1C(=O)O` (stereo not given in full): the compound was classed as inactive.
Turning to `O=C(NCCCN1CCOCC1)c1ccc(Cl)cc1`, the call was inactive.
Turning to `CC(=O)NS(=O)(=O)c1ccc(N)cc1`, the result was inactive.
For the compound `CC(=O)N(CC(O)CO)c1c(I)c(C(=O)NCC(O)CO)c(I)c(C(=O)NCC(O)CO)c1I` (stereo not given), the compound was classed as inactive.
For `O=C(CN1CCNCC1)NC1CCCCC1`, the outcome was inactive.
Regarding `C1CCN2C[C@@H]3C[C@@H](CN4CCCC[C@@H]34)[C@H]2C1`, the compound was called inactive.
For `C[C@@H](N)C(=O)O`, the compound was called inactive.
As for `C[C@H]1COc2c(C3(N)CC3)c(F)cc3c(=O)c(C(=O)O)cn1c23`, the outcome was inactive.
In the case of `O=C(O)Cn1c(C(=O)Nc2nc(-c3ccccc3Cl)cs2)cc2ccccc21` it was “inactive”; in that of `Cc1c(Cn2ccnc2)c2ccccc2n1CCC(=O)O`, “inactive”; in that of `CCCCCCCCCCCCCCCCN`, “inactive”.
On to `Nc1ncnc(Nc2ccccc2)n1`, for which the result was inactive.
